Experimental data from PubChem BioAssay (EPA / NIEHS).
Results filed as inconclusive are left out. Calls of active or inactive are those of the source. The calls were made as follows, unless noted: active = hit-call score of the fitted dose curve at least 0.9, where 1 is the maximum; inactive = score below 0.9.

Assays:
[1] = read-out: Nuclear factor erythroid 2-related factor 2 (Homo sapiens) (UniProt Q16236); assay: LTEA_HepaRG_NFE2L2: Life Technologies and Expression Analysis (LTEA) Assay for Nuclear factor erythroid 2-related factor 2 (NFE2L2) Transcription Factor using HepaRG (AID 2283527); details: mRNA level, 48 h; actives raise or lower the signal
Procedure, shortened: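 Human liver HepaRG line treated in duplicate for 48 h with an eight-point series topping at 100 uM. Gene expression of NFE2L2 by qRT-PCR, bidirectionally fitted against the vehicle control.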

[2] = read-out: succinate dehydrogenase complex iron sulfur subunit B (SDHB), SDHB (gene 6390); assay: LTEA_HepaRG_SDHB: Life Technologies and Expression Analysis (LTEA) Assay for succinate dehydrogenase complex iron sulfur subunit B (SDHB) using HepaRG (AID 2283528); details: mRNA level, 48 h; actives raise or lower the signal
Procedure, shortened: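 A human HepaRG culture in serum-free induction medium received test chemicals for 48 h over an eight-point range capped at 100 uM. SDHB expression change was quantified by qRT-PCR.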

[3] = read-out: Signal transducer and activator of transcription 3 (Homo sapiens) (UniProt P40763); assay: LTEA_HepaRG_STAT3: Life Technologies and Expression Analysis (LTEA) Assay for Signal transducer and activator of transcription (STAT3) using HepaRG (AID 2283529); details: mRNA level, 48 h; actives raise or lower the signal
Procedure, shortened: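 In this transcriptional endpoint, HepaRG cultures receive test chemicals at up to 100 uM for 48 h, tested in duplicate. STAT3 mRNA is normalized to ACTB, GAPDH and POLR2A.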

[4] = read-out: sulfotransferase 2A1 (SULT2A1), SULT2A1 (gene 6822); assay: LTEA_HepaRG_SULT2A1: Life Technologies and Expression Analysis (LTEA) Assay for sulfotransferase 2A1 (SULT2A1) using HepaRG (AID 2283531); details: mRNA level, 48 h; actives raise or lower the signal
Procedure, shortened: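 Transcript levels of SULT2A1, quantified by qRT-PCR and normalized to three housekeeping genes, serve as the readout. Human HepaRG cultures receive test chemicals for 48 h at up to 100 uM in half-log steps, with 0.5% DMSO vehicle.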

[5] = read-out: Transforming Growth Factor (TGFA), TGFA (gene 7039); assay: LTEA_HepaRG_TGFA: Life Technologies and Expression Analysis (LTEA) Assay for Transforming Growth Factor (TGFA) using HepaRG (AID 2283532); details: mRNA level, 48 h; actives raise or lower the signal
Procedure, shortened: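 Gene expression of TGFA was quantified by qRT-PCR after human HepaRG cells were treated for 48 h with test chemicals (eight concentrations, highest 100 uM, 0.5% DMSO). Activity in either direction was fitted relative to DMSO.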

[6] = read-out: Transforming Growth Factor (TGFB1), TGFB1 (gene 7040); assay: LTEA_HepaRG_TGFB1: Life Technologies and Expression Analysis (LTEA) Assay for Transforming Growth Factor (TGFB1) Transporter using HepaRG (AID 2283533); details: mRNA level, 48 h; actives raise or lower the signal
Procedure, shortened: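 HepaRG, 48 h post-plating, switched to serum-free induction medium; chemicals 100 uM top, half-log, 8 pts, 0.5% DMSO, dup; 48 h exposure; RNA → Fluidigm TaqMan qRT-PCR; norm ACTB/GAPDH/POLR2A; bidirectional fit vs DMSO.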

TIMP1, TIMP1 (gene 7076) = assay: LTEA_HepaRG_TIMP1: Life Technologies and Expression Analysis (LTEA) Assay for TIMP1 using HepaRG (AID 2283534); details: mRNA level, 48 h; actives raise or lower the signal;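 also: TaqMan qRT-PCR signal normalized to ACTB GAPDH and POLR2A housekeeping genes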
Procedure, shortened: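 Readout is TIMP1 mRNA level measured by qRT-PCR and normalized to three housekeeping genes. Human HepaRG cells were treated for 48 h in duplicate at eight concentrations up to 100 uM (0.5% DMSO); gain or loss fitted against DMSO.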

[7] = read-out: Tumor necrosis factor receptor 1 (TNFRSF1A), TNFRSF1A (gene 7132); assay: LTEA_HepaRG_TNFRSF1A: Life Technologies and Expression Analysis (LTEA) Assay for Tumor necrosis factor receptor 1 (TNFRSF1A) using HepaRG (AID 2283535); details: mRNA level, 48 h; actives raise or lower the signal
Procedure, shortened: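 Read-out is TNFRSF1A transcript level by TaqMan qRT-PCR, normalized to three housekeeping genes, scored as gain or loss of signal versus 0.5% DMSO. Human HepaRG cells received test chemicals for 48 h at up to 100 uM (half-log series).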

[8] = read-out: Thyroid Hormone Responsive (THRSP), THRSP (gene 7069); assay: LTEA_HepaRG_THRSP: Life Technologies and Expression Analysis (LTEA) Assay for Thyroid Hormone Responsive (THRSP) using HepaRG (AID 2283536); details: mRNA level, 48 h; actives raise or lower the signal
Procedure, shortened: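 Cell model: human HepaRG, approx. 100,000 cells/well, 0.5% DMSO vehicle. Exposure lasts 48 h; phenobarbital 1 mM serves as induction positive control. Gene expression is measured by qRT-PCR against three endogenous control genes.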

[9] = read-out: Cellular tumor antigen p53 (Homo sapiens) (UniProt P04637); assay: LTEA_HepaRG_TP53: Life Technologies and Expression Analysis (LTEA) Assay for Tumor Protein P53 (TP53) using HepaRG (AID 2283537); details: mRNA level, 48 h; actives raise or lower the signal
Procedure, shortened: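 Gain or loss of TP53 mRNA signal is scored relative to 0.5% DMSO after 48 h chemical treatment of HepaRG liver cells, tested in duplicate at eight half-log concentrations up to 100 uM.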

[10] = read-out: UDP glucuronosyltransferase (UGT1A1), UGT1A1 (gene 54658); assay: LTEA_HepaRG_UGT1A1: Life Technologies and Expression Analysis (LTEA) Assay for UDP glucuronosyltransferase (UGT1A1) using HepaRG (AID 2283538); details: mRNA level, 48 h; actives raise or lower the signal
Procedure, shortened: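 HepaRG, 48 h chemical exposure (top 100 uM, half-log 8-pt, 0.5% DMSO vehicle), duplicate wells; qRT-PCR (TaqMan, Fluidigm array) for UGT1A1 mRNA, housekeeping-normalized; bidirectional curve fit vs DMSO baseline.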

[11] = read-out: UDP glucuronosyltransferase (UGT1A6), UGT1A6 (gene 54578); assay: LTEA_HepaRG_UGT1A6: Life Technologies and Expression Analysis (LTEA) Assay for UDP glucuronosyltransferase (UGT1A6) using HepaRG (AID 2283539); details: mRNA level, 48 h; actives raise or lower the signal
Procedure, shortened: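 HepaRG, 48 h post-plating switch to serum-free induction medium; chemical 48 h, 100 uM top, half-log x8, duplicate, 0.5% DMSO. Phenobarbital 1mM induction control. UGT1A6 mRNA by TaqMan qRT-PCR; gain/loss fit vs DMSO.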

[12] = read-out: X-box binding protein 1 (XBP1), XBP1 (gene 7494); assay: LTEA_HepaRG_XBP1: Life Technologies and Expression Analysis (LTEA) Assay for X-box binding protein 1 (XBP1) using HepaRG (AID 2283540); details: mRNA level, 48 h; actives raise or lower the signal
Procedure, shortened: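 Transcript levels of XBP1, measured by qRT-PCR and normalised to three housekeeping genes, were fitted bidirectionally relative to 0.5% DMSO controls. Human HepaRG cells received eight-point half-log dilutions from 100 uM for 48 h.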

[13] = LTEA_HepaRG_LDH_cytotoxicity: Cytotoxicity Assessment in the Life Technologies and Expression Analysis (LTEA) Assay (AID 2283563; active = hit-call score of the fitted dose curve at least 0.9, where 1 is the maximum;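 as to AC50: LDH activity released into spent culture medium as a marker of cell death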)
Procedure, shortened: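 Cells were thawed and plated for 48 h. Medium was then replaced with serum-free induction medium. Chemicals (8 half-log points, maximum 100 uM, 0.5% DMSO) were added in duplicate for 48 h, after which spent medium was assayed for LDH.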

[14] = TOX21_p53_BLA_p4_viability: Viability Assessment in the Tox21 HCT-116 p53 Agonism Beta-lactamase Assay, Phase 4 (AID 2283597; active = hit-call score of the fitted dose curve at least 0.9, where 1 is the maximum;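 also: hits lower the luminescence signal meaning cytotoxicity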)
Procedure, shortened: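 Readout: ATP luminescence (CellTiter-Glo), measured 30 min after reagent addition at RT. The reagent followed a 2 h CCF4-AM incubation, and the cells had been exposed to compound for 16 h at 37C.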

[15] = TOX21_p53_BLA_p3_viability: Viability Assessment in the Tox21 HCT-116 p53 Agonism Beta-lactamase Assay, Phase 3 (AID 2283593; active = hit-call score of the fitted dose curve at least 0.9, where 1 is the maximum;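 also: cells exposed to compound for 16 h before reading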)
Procedure, shortened: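 HCT-116 cells (4000/well) rested 5 h at 37C, then got DMSO compounds by pin tool (217-fold dilution) for 16 h at 37C, 5% CO2. After the bla read, CellTiter-Glo was added and luminescence read at 30 min, room temperature.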

[16] = target: Cellular tumor antigen p53 (Homo sapiens) (UniProt P04637); assay: TOX21_p53_BLA_p3_ratio: Tox21 HCT-116 p53 Agonism Beta-lactamase Assay, Ratio, Phase 3 (AID 2283596; active = hit-call score of the fitted dose curve at least 0.9, where 1 is the maximum)
Procedure, shortened: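 Cells were seeded at 4000/well, rested 5 h at 37C, then dosed with DMSO compound solutions (217-fold dilution) for 16 h. CCF4-AM substrate was loaded for 2 h at room temperature, and the 460/530 nm emission ratio was fitted for gain of signal versus DMSO.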

[17] = target: Cellular tumor antigen p53 (Homo sapiens) (UniProt P04637); assay: TOX21_p53_BLA_p2_ratio: Tox21 HCT-116 p53 Agonism Beta-lactamase Assay, Ratio, Phase 2 (AID 2283592; active = hit-call score of the fitted dose curve at least 0.9, where 1 is the maximum)
Procedure, shortened: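 Plated HCT116 p53-bla cells (4000/well) received compound after 5 h, then 16 h at 37C/5% CO2. CCF4-AM added, 2 h RT. Ratio of 460 to 530 nm emission taken as the p53 reporter signal.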

[18] = ATG_XTT_Cytotoxicity: Cytotoxicity Assessment in the Attagene TRANS-FACTORIAL HepG2 Assay (AID 2283584; active = hit-call score of the fitted dose curve at least 0.9, where 1 is the maximum)
Procedure, shortened: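 Cells: human HepG2, transiently transfected with MRTU reporter constructs. Exposure 24 h. Readout: XTT, cell number. Baseline/neg ctrl DMSO; loss-of-signal scored.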

Measured: AC50

Nuclear factor erythroid 2-related factor 2 (Homo sapiens), sequence (Q16236 whole entry, looked up): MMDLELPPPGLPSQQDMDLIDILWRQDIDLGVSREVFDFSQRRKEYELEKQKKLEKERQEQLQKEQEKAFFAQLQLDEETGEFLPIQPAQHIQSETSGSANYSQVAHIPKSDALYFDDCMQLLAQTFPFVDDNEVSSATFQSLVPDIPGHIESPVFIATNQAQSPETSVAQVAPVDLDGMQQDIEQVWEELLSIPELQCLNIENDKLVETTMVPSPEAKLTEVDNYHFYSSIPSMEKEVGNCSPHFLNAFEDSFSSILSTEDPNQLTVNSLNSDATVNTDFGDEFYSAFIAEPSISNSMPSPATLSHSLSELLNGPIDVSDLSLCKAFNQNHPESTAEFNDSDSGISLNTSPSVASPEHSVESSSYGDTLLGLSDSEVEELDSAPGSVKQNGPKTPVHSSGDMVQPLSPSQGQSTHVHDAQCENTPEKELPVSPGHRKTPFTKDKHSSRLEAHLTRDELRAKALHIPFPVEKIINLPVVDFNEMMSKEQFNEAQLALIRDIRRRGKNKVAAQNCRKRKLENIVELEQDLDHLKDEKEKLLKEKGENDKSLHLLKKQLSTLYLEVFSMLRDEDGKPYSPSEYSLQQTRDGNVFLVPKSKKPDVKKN
Cellular tumor antigen p53 (Homo sapiens), sequence (P04637 whole entry, looked up): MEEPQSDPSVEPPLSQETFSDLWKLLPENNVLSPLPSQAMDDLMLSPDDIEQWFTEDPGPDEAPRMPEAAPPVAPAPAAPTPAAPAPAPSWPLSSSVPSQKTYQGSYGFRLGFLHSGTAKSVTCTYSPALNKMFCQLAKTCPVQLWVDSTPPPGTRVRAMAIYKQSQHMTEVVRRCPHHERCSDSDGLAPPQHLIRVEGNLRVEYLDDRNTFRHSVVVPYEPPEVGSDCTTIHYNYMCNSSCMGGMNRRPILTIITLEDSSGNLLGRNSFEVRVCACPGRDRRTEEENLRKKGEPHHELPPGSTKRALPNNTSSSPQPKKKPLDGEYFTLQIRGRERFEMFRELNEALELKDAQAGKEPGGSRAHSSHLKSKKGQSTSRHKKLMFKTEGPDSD
Signal transducer and activator of transcription 3 (Homo sapiens), sequence (P40763 whole entry, looked up): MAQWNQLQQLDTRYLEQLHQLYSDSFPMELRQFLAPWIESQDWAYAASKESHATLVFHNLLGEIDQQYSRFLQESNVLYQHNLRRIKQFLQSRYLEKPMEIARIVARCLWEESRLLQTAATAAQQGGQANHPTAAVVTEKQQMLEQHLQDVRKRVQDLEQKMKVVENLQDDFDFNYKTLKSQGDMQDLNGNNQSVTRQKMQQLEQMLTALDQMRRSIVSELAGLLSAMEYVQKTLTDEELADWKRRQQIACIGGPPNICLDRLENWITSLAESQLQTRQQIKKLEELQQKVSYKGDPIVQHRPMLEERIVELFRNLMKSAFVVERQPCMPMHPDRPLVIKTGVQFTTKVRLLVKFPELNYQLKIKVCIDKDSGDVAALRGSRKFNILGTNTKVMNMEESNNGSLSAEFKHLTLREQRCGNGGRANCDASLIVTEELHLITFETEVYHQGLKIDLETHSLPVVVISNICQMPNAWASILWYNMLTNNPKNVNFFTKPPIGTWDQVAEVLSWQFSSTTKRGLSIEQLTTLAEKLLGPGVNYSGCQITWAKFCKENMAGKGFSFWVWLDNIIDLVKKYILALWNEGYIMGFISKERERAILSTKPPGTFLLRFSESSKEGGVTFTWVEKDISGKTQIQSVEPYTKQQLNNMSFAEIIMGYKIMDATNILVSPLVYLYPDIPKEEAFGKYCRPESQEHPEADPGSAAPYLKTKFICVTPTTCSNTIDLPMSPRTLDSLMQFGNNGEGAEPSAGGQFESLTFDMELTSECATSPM

CCOC(=O)COc1cc(-n2ncc(C(F)(F)F)c(C)c2=O)c(F)cc1Cl
not listed: [15] | [16] | [17] | [18]
inactive: all other assays above

CCC(C)OC(=O)N1CCCCC1CCO (centres undefined)
active: [10] 34.2 µM
not listed: [16] | [17] | [18]
inactive: all other assays above

O=C(O)C1(C(=O)Nc2ccc(Cl)cc2Cl)CC1
active: [2] 78.4 µM | [4] 87.4 µM | [8] 78 µM | [11] 79.6 µM | [12] 69.2 µM
not listed: [17] | [18]
inactive: all other assays above

CC(C)(C)[C@@H](O)[C@@H](Cc1ccc(Cl)cc1)n1cncn1
active: [8] 32.7 µM | [10] 6.98 µM
not listed: [18]
inactive: all other assays above

CCCCOC(=O)[C@@H](C)Oc1ccc(Oc2ccc(C(F)(F)F)cn2)cc1
not listed: [14] | [17] | [18]
inactive: all other assays above

CCCOC(=O)c1ccc(C(=O)OCCC)nc1
not listed: [17] | [18]
inactive: all other assays above

CCCCCOC(=O)COc1cc(N2C(=O)C3=C(CCCC3)C2=O)c(F)cc1Cl
not listed: [9] | [14] | [15] | [16] | [17] | [18]
inactive: all other assays above

COc1c(Cl)ccc(Cl)c1C(=O)O
not listed: [9] | [14] | [15] | [16] | [17] | [18]
inactive: all other assays above

COC(=O)c1ccccc1C(=O)O
not listed: [15] | [17] | [18]
inactive: all other assays above

S=C([S-])NCCNC(=S)[S-].[Mn+2]
inactive: [1] | [6] | TIMP1, TIMP1 (gene 7076)
active: [2] 1.77 µM | [3] 1.94 µM | [4] 3.76 µM | [5] 7.01 µM | [7] 3.32 µM | [8] 0.835 µM | [10] 2.75 µM | [11] 3.64 µM | [12] 3.17 µM | [13] 3.77 µM

CCOC(=O)NCCOc1ccc(Oc2ccccc2)cc1
active: [4] 82.7 µM | [5] 78.6 µM | [8] 75.8 µM | [9] 82.8 µM | [13] 82.2 µM
not listed: [17] | [18]
inactive: all other assays above

CCN(CC)C(=O)c1cccc(C)c1
active: [3] 4.39 µM | [10] 16.5 µM
not listed: [9] | [14] | [15] | [16] | [17]
inactive: all other assays above

c1ccc2[nH]c(-c3cscn3)nc2c1
active: [1] 50 µM | [10] 25.8 µM
not listed: [6] | [9] | [14] | [15] | [16] | [17]
inactive: all other assays above

CCCCOCCOCCOCc1cc2c(cc1CCC)OCO2
active: [1] 9.6 µM | [4] 6.8 µM | [8] 10.7 µM | [10] 3.72 µM
not listed: [9] | [14] | [15] | [16] | [17] | [18]
inactive: all other assays above

CCOC(=O)C(C)Oc1ccc(Oc2cnc3cc(Cl)ccc3n2)cc1 (centres undefined)
active: [4] 2.34 µM
not listed: [9] | [14] | [15] | [16] | [17] | [18]
inactive: all other assays above
